Source: PubChem BioAssay AID463173 (ICCB-Longwood Screening Facility, Harvard Medical School, 2010)
The whole screen tested about 52,000 compounds, of which about 4,300 (8.3%) were called active. Many of the other results were omitted from the sample, so actives are more common in it than they were. Unmarked numbers belong to inactive results. No stated cut-off is given here; in the data, active means survival mostly below about 52% (no sharp cut-off); inactive means mostly above about 56%.

Test system: DeltatarO mutant
Test: S. aureus survival, RN4220 and DeltatarO strains – OD600, teichoic acid synthesis inhibitors, primary screen (AID 463173)
Conditions: S. aureus RN4220 wild type/DeltatarO growth, OD600, 18 h, active compounds read low, screened at 18.75 µg/mL (by protocol)

Row | SMILES | survival
1 | Nc1ccc(N2CCOCC2)cc1C(F)(F)F | 80%
2 | COc1cccc(-n2c(=O)c3c(C)c(C)sc3n(CC(=O)NCc3ccccc3)c2=O)c1 | 102%
3 | CCc1ccccc1NC(=O)CC(c1ccc(F)cc1)N1Cc2ccccc2C1=O (centres undefined) | 117%
4 | CC(C)NC(=O)CCSc1ccc(Cl)cc1 | 93%
5 | CCC(CC)C(=O)Nc1ccc(-c2cn3cccnc3n2)cc1 | 91%
6 | COc1ccc(/C=C/c2noc(-c3ccccc3O)n2)cc1OC | 130%
7 | CCOC(=O)c1c(-c2ccc(C)cc2C)csc1NC(=O)c1ccccc1Cl | 47%
8 | CCOC(=O)C1CCCN(C(=O)c2c(C)nn(-c3ccc(F)cc3)c2-n2cccc2)C1 (centres undefined) | 113%
9 | Cc1oc2ncnc(N3CCOCC3)c2c1C(=O)NCc1ccc(Cl)cc1 | 94%
10 | Cc1c(-c2nc(-c3ccccc3F)no2)nnn1-c1cc(F)ccc1F | 84%
11 | COc1ccc(C)cc1NC(=O)NC(C)c1c(-n2cccc2)sc(C)c1C (centres undefined) | 44%
12 | CCCc1cnc2c(c1SCc1ccc(C(F)(F)F)cc1)c(=O)n(C)c(=O)n2C | 54%
13 | CC(C)C(OC(=O)c1cccs1)C(=O)NC1CCCC1 (centres undefined) | 96%
14 | Cc1nc(N=C(N)N)nc2cc3c(cc12)OCO3 | 91%
15 | O=C1OC(C(=O)Nc2cc(C(F)(F)F)ccc2Cl)Cc2ccccc21 (centres undefined) | 56% (active)
16 | O=C(COCc1cc(-c2ccco2)on1)Nc1cccc(O)c1 | 78%
17 | Cc1ccc(Nc2c(-c3ccc(N4CCOCC4)cc3)nc3ncccn23)c(C)c1 | 80%
18 | CCN1CCSc2ccc(C(=O)NCc3ccc(F)cc3)cc21 | 97%
19 | CC(=O)c1ccc(NC(=O)CCc2nc(-c3ccc(C)cc3)no2)cc1 | 67%
20 | O=C(NC1CSCC1=O)c1ccccc1 (centres undefined) | 69%
21 | O=C(NC1CCCC1)c1ccc2c(c1)OCO2 | 69%
22 | Cc1ccc(-c2noc(CNS(=O)(=O)c3ccc(F)cc3)n2)cc1 | 81%
23 | COC(=O)c1cc2sccc2n1Cc1ccccc1 | 35% (active)

Row | SMILES | survival
24 | CC1CCN(S(=O)(=O)c2nnc(NC(=O)c3cccc(Br)c3)s2)CC1 | 31% (active)
25 | COc1ccc2[nH]c(=O)c(CN(Cc3ccco3)C(=S)NCc3ccco3)cc2c1 | 65% (active)
26 | Cc1ccn2c(Nc3ccc4c(c3)OCCO4)c(-c3ccc(C)o3)nc2c1 | 58% (active)
27 | O=C(CCCn1c(=O)[nH]c2ccccc2c1=O)NCc1ccccc1Cl | 123%
28 | COC(=O)c1cccc(CN2C(=O)SC(Nc3ccc(C)cc3)C2=O)c1 (centres undefined) | 50%
29 | Oc1ccc(Br)cc1C1CC(c2ccccc2)=NC(c2ccco2)N1 (centres undefined) | 1% (active)
30 | COc1ccc(C)cc1NC(=O)CCNS(=O)(=O)c1cccc2nonc12 | 43% (active)
31 | CCc1cccc(C)c1NC(=O)Cn1nc(C)c2nn(-c3ccc(Cl)cc3)c(C)c2c1=O | 124%
32 | CCOC(=O)c1cccc(NC(=O)Cn2cnc3nc4c(cc3c2=O)CCCC4)c1 | 94%
33 | CCN(c1ccccc1)c1nnc(NC(=O)Nc2ccc(Br)c(C)c2)s1 | 89%
34 | Cn1c(=O)oc2cc(S(=O)(=O)CCC(=O)NCc3ccccc3)ccc21 | 77%
35 | COc1ccc(Cn2ccc3nc(C)c(C(=O)N4CCN(c5ccccc5OC)CC4)cc3c2=O)cc1 | 102%
36 | Cc1oc2c(C)c3oc(=O)c(CCC(=O)N4CCCCC4)c(C)c3cc2c1C | 89%
37 | Cc1cccc(N2CCN(C(=O)c3cccc(-n4c(C)nc5cccnc54)c3)CC2)c1C | 104%
38 | COCCCn1c(=N)c(S(=O)(=O)c2ccccc2)cc2c(=O)n3cc(C)ccc3nc21 | 68%
39 | CCCSc1ncc(Cl)c(C(=O)Nc2nc3ccc(C)cc3s2)n1 | 49% (active)
40 | Cc1ccc2c(=O)cc(C(=O)Nc3c(C)n(C)n(-c4ccccc4)c3=O)oc2c1 | 39% (active)
41 | COc1cccc(NC(=O)N(Cc2c[nH]c3ccccc23)C2CCCCCC2)c1 | 46%
42 | COc1ccc(C)cc1NC(=O)CN1C(=O)COc2ccc(S(=O)(=O)N3CCC(C)CC3)cc21 | 69%
43 | CCOC(=O)c1cnc2ccc(OCC)cc2c1Nc1cc(Cl)c(OC)cc1OC | 51% (active)
44 | O=S(=O)(c1ccccc1)c1nc(-c2cccc(Cl)c2)oc1N1CCOCC1 | 57%
45 | CCCCC(=O)N1CC(=O)Nc2ccc(F)cc2C1c1ccc(F)cc1 (centres undefined) | 60%
46 | COc1cccc(/C=C/c2nc(C#N)c(NCCc3ccccc3)o2)c1 | 90%

Row | SMILES | survival
47 | CCOc1ccccc1NC(=O)c1sc(-n2nc(C)c(CCC(C)C)c2C)nc1C | 69%
48 | COc1ccccc1NC(=O)CSc1nnc2c3ccccc3n(C(C)C)c2n1 | 33% (active)
49 | CN1CCSc2ccc(C(=O)NCc3ccccc3)cc21 | 67%
50 | Cc1ccc2onc(CC(=O)N3CCN(c4ccccc4)CC3)c2c1 | 40% (active)
51 | Cc1ccc(Cn2cc(C(=O)c3ccc4c(c3)OCO4)c(=O)c3cc(C)ccc32)cc1 | 59%
52 | CCc1ccc(CNCc2c(C(=O)O)n(Cc3cccc(F)c3)c3cc(OC)ccc23)cc1 | 79%
53 | O=C(NCC1CCCO1)Nc1c[nH]c2c(Cl)cccc2c1=O (centres undefined) | 97%
54 | Cc1ccc(NC(=O)CCn2nc(C)c3c(C)n(-c4ccccc4)nc3c2=O)cc1Cl | 117%
55 | COc1cccc(NC(=O)N(Cc2c[nH]c3ccccc23)C2CCCCC2)c1 | 65%
56 | CC(C)c1ccc(NC(=O)Cn2c(=O)n(CCc3ccccc3)c(=O)c3ccccc32)cc1 | 82%
57 | Cc1cc(C)cc(NC(=O)CSc2nc(-c3ccccc3)nn2C(=O)c2ccco2)c1 | 110%
58 | Cc1ccc2c(c1)C(c1ccccc1)N(C(=O)Cc1ccc(F)cc1)CC(=O)N2 (centres undefined) | 55%
59 | CC(C)(C)OC(=O)N1CCC(c2c(C(=O)NC3CCCCC3)cnn2-c2ccc(F)cc2F)CC1 | 76%
60 | CCn1cc(C(=O)N2CCN(c3cccc(Cl)c3)CC2)c2cc(OC)c(OC)cc2c1=O | 54%
61 | COc1cccc2sc(N3CCN(C(=O)CCS(=O)(=O)c4ccc(F)cc4)CC3)nc12 | 66%
62 | CN(c1ccc(F)cc1)S(=O)(=O)N1CCCC(C(=O)NCc2cccc(Br)c2)C1 (centres undefined) | 72%
63 | CCOC(=O)c1ccccc1NC(=O)c1cc2ccc3cccnc3c2[nH]1 | 117%
64 | COc1ccc(CNC(=O)Cc2c(C)c3cc4c(C)coc4c(C)c3oc2=O)cc1OC | 67%
65 | Cc1c(Cl)cccc1-n1ncc(C(=O)NC2CCCCC2)c1C1CCN(C(=O)OC(C)(C)C)CC1 | 94%
66 | CC1CCN(C(=O)c2cccc(Cl)c2)CC1 | 93%
67 | CCC1Oc2ccccc2N(CC(=O)NCc2ccc(C)cc2)C1=O (centres undefined) | 78%
68 | CCc1ccccc1NC(=O)c1nnn(-c2ccc(F)cc2)c1C | 74%
69 | COc1cc(OC)c(NC(=O)c2sc3nc4n(c(=O)c3c2C)CCCC4)cc1Cl | 64%

Row | SMILES | survival
70 | Cc1ccc(-c2nc(S(=O)(=O)c3ccc(F)cc3)c(N3CCN(c4ccccc4)CC3)o2)cc1 | 72%
71 | Cc1ccc(-n2c(SCC(=O)N3CCC(C)CC3)nc3c([nH]c4ccccc43)c2=O)cc1 | -5% (active)
72 | O=S(=O)(c1ccccc1)c1cccc(S(=O)(=O)N2CCCC2)c1 | 86%
73 | Cc1ccc(NC(=O)CCSc2nc(-c3ccco3)cc(C(F)(F)F)n2)cc1F | 48%
74 | COC(=O)Cn1c(=NC(=O)c2ccc3c(c2)OCCO3)sc2ccccc21 | 97%
75 | Cc1nc2c(c(SCC(=O)Nc3ccccc3C(F)(F)F)n1)CCC2 | 60%
76 | CCOC(=O)Cn1c(-c2cccs2)cc2cc(Cl)ccc21 | 59%
77 | COc1ccc(C2=NS(=O)(=O)N(C)C(C(=O)Nc3ccc(OC(F)(F)F)cc3)=C2)cc1 | 48% (active)
78 | O=C(c1ccc2c(c1)N(Cc1ccc(Cl)cc1)C(=O)c1ccccc1S2(=O)=O)N1CCc2ccccc21 | 120%
79 | CCN(c1ccc(C)cc1C)S(=O)(=O)c1nnc(NC(=O)c2ccc(F)cc2)s1 | 14% (active)
80 | COc1cc(NC(=O)c2ccc(-n3cnc4cccnc43)cc2)cc(OC)c1 | 55%
81 | O=C(NCc1ccco1)C1CCC(N2C(=O)c3ccccc3C2=O)CC1 (centres undefined) | 63%
82 | CCOC(=O)c1ccc(NC(=O)C(CC)Sc2nc3ccncc3[nH]2)cc1 (centres undefined) | 128%
83 | CCc1cccc(NC(=O)C2CCC(CNS(=O)(=O)c3ccc(Br)s3)CC2)c1 (centres undefined) | 79%
84 | FC(F)(F)COc1nc(OCC(F)(F)F)nc(OCC(F)(F)F)n1 | 74%
85 | COc1ccc(-c2onc(C)c2C)cc1S(=O)(=O)NCc1ccc(C)o1 | 89%
86 | CC1CCc2nc(NC(=O)COc3ccc(C(C)(C)C)cc3)sc2C1 (centres undefined) | 80%
87 | Cc1cc2nc(-c3ccc(NC(=O)c4cc5ccccc5o4)cc3)oc2cc1C | 51%
88 | COc1ccc(CC(=O)Nc2sc3c(c2C(=O)Nc2ccc(C)cc2)CCCCC3)cc1 | 131%
89 | COc1ccccc1CNC(=O)CC(c1ccc(OC)c(OC)c1)N1Cc2ccccc2C1=O (centres undefined) | 83%
